The list is not random: actives were taken first. Their share in the collection is about 5.4%.
CSC inhib = cancer stem cell inhibition | cancer stem cell-like cells viability, luminescence | inhibition, % at 7.5 µM | 300,000 compounds, 1.1% hits | AID 2717; in the data active means inhibition above about 75%; tested in HMLE shEcad cells
SKKanGAS inh = blocks kanamycin growth of S. pyogenes SKKanGAS strain; 300,000 compounds, 1.3% hits; AID 1662; inhibition, % at 7.5 µM; BacTiter-Glo, 6 h;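 active means mean replicate score, as percent of positive control median, at least 50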;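 further: strain carries kanamycin resistance gene driven by streptokinase promoter and grows in 40 µg/ml kanamycin; loss of luminescence reflects streptokinase promoter inhibition or plain growth inhibition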
Calb FLC = affects C. albicans growth with fluconazole | C. albicans CaCi-2 (fluconazole-resistant clinical isolate) + fluconazole, Alamar Blue growth, 48 h | 300,000 compounds, 0.57% hits | growth inhibition, % (no concentration beside the values);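 active means growth inhibition above about 58% in most replicates, limit read from the data, passing the limit was not always enough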;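 further: all wells also contain fluconazole at 8 µg/ml as a sub-toxic cotreatment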
Beta cell apopt = beta cell apoptosis inhibition | protection from apoptosis, % (concentration not given with the values) | 300,000 compounds, 0.8% hits | INS-1E cytokine-induced death, ATP luminescence, 48 h; percent of positive-control rescue, neutral wells zero;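 active means Every replicate reaches about 75%, or at least half do and their mean reaches it too, limit read from the data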;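 further: higher means more ATP so stronger rescue from cytokine killing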
MPTP block = inhibitors of mitochondrial permeability transition pore; isolated mouse mitochondria, Ca2+ swelling absorbance, 30 min; 360,000 compounds, 1.4% hits; inhibition, % at 10 µM;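 active means inhibition of 50% or more, scaled per plate between neutral and stimulator controls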
Mdm2 MdmX PPI = inhibitors of human Mdm2/MdmX interaction; SaOS-2 split-luciferase Mdm2/MdmX complementation, luminescence; O15151+Q00987; AID 485346; 330,000 compounds, 3% hits; inhibition, % at 8 µM;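 active means inhibition of at least 50% at 8 µM in the primary screen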
Mdm2 MdmX conf = confirmation of human Mdm2/MdmX interaction inhibitors | 10,000 compounds, 55% hits | AID 489028 | shares compounds with Mdm2 MdmX PPI | Mdm2-MdmX binding, luminescent assay | inhibition, % at 8 µM; in the data active means inhibition above about 40%
Full FLuc ctr = full-length luciferase inhibition in Mdm2/MdmX counter-screen | shares compounds with Mdm2 MdmX PPI | SaOS-2 full-length luciferase counterscreen, luminescence | 6,200 compounds, 77% hits | inhibition, % at 8 µM | AID 504607;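 active means mean inhibition at 8 µM reaching about 37%, which flags the compound as non-specific, limit read from the data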;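 further: p53-null SaOS-2 cells with luciferase driven by a doxycycline-inducible promoter; compound on cells about two nights before reading with doxycycline added after day one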
Large screens that a line does not name were inactive (follow-up assays come after a bar, where shown).

Cc1ccccc1[C@]1(C)ON(c2ccccc2C(F)(F)F)C1=O	Mdm2 MdmX PPI 80 (no result: SKKanGAS inh, Calb FLC, MPTP block) | Mdm2 MdmX conf 46 | Full FLuc ctr 59
C[C@H](NC(=O)C[C@@H]1CC[C@H]2[C@@H](COC[C@H](O)CN2Cc2ccc(C(F)(F)F)cc2)O1)c1ccccc1	none (no result: CSC inhib, SKKanGAS inh, Calb FLC, Beta cell apopt, Mdm2 MdmX PPI)
CN(C(=O)c1ccc(NC(=O)Cc2cccc(NC(=O)C3CCN(C(=O)C4CCCCC4)CC3)c2)cc1)C1CC1	none (no result: CSC inhib, SKKanGAS inh, Calb FLC, Beta cell apopt, Mdm2 MdmX PPI)
CC1(C)CCN2CCC(C)(C)c3c(O)ccc1c32	CSC inhib 131, Calb FLC inconclusive, Beta cell apopt 111, Mdm2 MdmX PPI 92 | Mdm2 MdmX conf 83 | Full FLuc ctr 40
Cc1ccc(-c2nnc(Sc3nc4ccccc4o3)c3ccccc23)cc1	CSC inhib inconclusive, Mdm2 MdmX PPI 52.9 | Mdm2 MdmX conf inactive
Cc1ccc2nc(N(CCCN(C)C)C(=O)c3cc(-c4cccs4)nc4ccccc34)sc2c1	CSC inhib 103, Mdm2 MdmX PPI 96 | Mdm2 MdmX conf 46 | Full FLuc ctr 37
Cc1ccc(OC(=O)c2oc3ccc(F)cc3c2C)c(C)c1	Mdm2 MdmX PPI 52 | Mdm2 MdmX conf inactive
N#CC1=C(N)OC2=C(CCc3ccccc32)C1c1ccccc1 (configuration not stated)	Mdm2 MdmX PPI 74.3 | Mdm2 MdmX conf 51.8 | Full FLuc ctr 143.3
COCCN(Cc1nc2ccccc2c(=O)[nH]1)C(=O)COc1ccccc1-c1ccccc1	Mdm2 MdmX PPI 53.2 (no result: CSC inhib, SKKanGAS inh, Calb FLC, Beta cell apopt) | Mdm2 MdmX conf 43.2 | Full FLuc ctr 85.6
O=c1[nH]c2ccc(S(=O)(=O)Nc3ccc(Cl)cc3)cc2[nH]1	none (no result: Beta cell apopt)
CC(O)(CS(=O)(=O)Cc1ccc(Cl)cc1)C(=O)Nc1cccc(C(F)(F)F)c1 (configuration not stated)	none
COc1cc(C(=O)OCc2cc(=O)oc3c(C)c(C)ccc23)ccc1OC(F)F	Mdm2 MdmX PPI 60 (no result: CSC inhib) | Mdm2 MdmX conf inactive
COc1ccc(F)cc1S(=O)(=O)N1CCC2(CC1)OCCN2S(=O)(=O)c1ccccc1	none (no result: CSC inhib, Beta cell apopt)
c1ccc2c3c(c(CN4CCCC4)cc2c1)COC3	none
O=C(N/N=C/c1cccnc1)c1cccc(Cl)c1	none
CN=C1S/C(=C\c2cc(C)n(-c3ccccc3F)c2C)C(=O)N1C	Mdm2 MdmX PPI 55.6 | Mdm2 MdmX conf inactive | Full FLuc ctr 99.6
O=C(CN1C(=O)/C(=C\c2cccc(Cl)c2)Oc2ccccc21)N1CCN(c2ccccn2)CC1	Mdm2 MdmX PPI 65 (no result: MPTP block) | Mdm2 MdmX conf inactive
Cc1cc(N(C)C)nc(SC(C)C)n1	none
CC(c1ccco1)N(C(=O)c1ccccc1NS(=O)(=O)c1ccc(Cl)cc1)c1ccccn1 (configuration not stated)	none
CSc1nc2ccc(Cl)cc2[nH]1	none
O=C(Nc1ccccc1)Nc1ccc(F)cc1F	none
COc1cc(O)c(C(CC(=O)N2CCCC(C)C2)c2cc(OC)c(OC)c(OC)c2)c(OC)c1 (configuration not stated)	none
O=C(OC1CCCCC1)c1cc2ccccc2oc1=O	none (no result: Beta cell apopt)
C=CCNC(=S)NNc1nc2c(c(=O)[nH]1)C1(CCCC1)Cc1ccccc1-2	Calb FLC inconclusive
O=C(NC(Cc1c[nH]c2ccccc12)C(=O)O)c1cccs1 (configuration not stated)	none
COc1ccc(NC(=S)Nc2ncccc2C)cc1OC	none
Cc1cc(C)n(-c2ccc(C)c(Cl)c2)n1	none
Cc1onc(C(=O)Nc2cccc(C(F)(F)F)c2)c1[N+](=O)[O-]	none (no result: CSC inhib, Beta cell apopt)
O=Cc1ccnc(-c2ccc(OC(=O)c3ccco3)cc2)n1	none (no result: Beta cell apopt)
COc1ccc(-c2cn[nH]c2-c2ccc(OCc3ccccc3)cc2O)cc1	CSC inhib 102.1, SKKanGAS inh 74.8, Mdm2 MdmX PPI 78.2 | Mdm2 MdmX conf 76.9 | Full FLuc ctr 54.9
Cc1cccc(N(Cc2cc(=O)[nH]c3ccccc23)C(=O)CCl)c1	CSC inhib 104.7, Mdm2 MdmX PPI 100.3 | Mdm2 MdmX conf 100.2 | Full FLuc ctr 56.1
O=C(C[C@H]1C[C@H](C(=O)N2CCOCC2)[C@@]2(CCC3CCCC3)c3[nH]c4cc(-c5ccco5)ccc4c3CCN2C1=O)NCCc1ccccn1	Mdm2 MdmX PPI 81 (no result: CSC inhib, SKKanGAS inh, Calb FLC, Beta cell apopt) | Mdm2 MdmX conf inactive

Screening results: PubChem BioAssay, several laboratories
